This is a sample that favours compounds with a hit; in the whole collection about 2.9% have one here.
PLCg1 inh: PLC-gamma1 (human) inhibition, primary screen; purified PLC-gamma1, fluorogenic substrate, fluorescence; inhibition, % at 12.2 µM; AID 720700; P19174; hit rate 0.84% among 370,000; in the data active = inhibition above about 9.5%
ADAM10 inh: inhibitors of human ADAM10; inhibition, % at 7 µM; AID 720582; recombinant ADAM10, EDANS/DABCYL FRET peptide cleavage, 3 h; hit rate 0.62% among 370,000;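 active = inhibition above a per-campaign cutoff equal to the mean of compounds falling between control-based bounds plus 3 SD, cut at about 20% in these data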
PLCb3 inh: PLC-beta3 (human) inhibition, primary screen; Q01970; Purified PLC-beta3, fluorogenic substrate, fluorescence; inhibition, % at 12.2 µM; hit rate 0.18% among 370,000; in the data active = inhibition above about 11%
ADAM17 inh: ADAM17 inhibition, QFRET primary screen; P78536; recombinant ADAM17, EDANS/DABCYL FRET peptide cleavage; inhibition, % at 6.95 µM; hit rate 0.83% among 370,000;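 active = inhibition above the mean of compounds lying between control limits plus 3 SD, set per campaign, cut at about 8.5% in these data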
KLK7 zymogen act: activates the human kallikrein-7 zymogen | activation, % at 7 µM | AID 652039 | hit rate 0.9% among 370,000 | purified proKLK7, EDANS-DABCYL substrate fluorescence; 100% is mature enzyme control, 0% vehicle | P49862;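 active = activation above the mean of all tested compounds plus 3 SD, computed per campaign excluding outliers beyond control limits, cut at about 13% in these data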
Target sequence (P49862 whole entry, looked up): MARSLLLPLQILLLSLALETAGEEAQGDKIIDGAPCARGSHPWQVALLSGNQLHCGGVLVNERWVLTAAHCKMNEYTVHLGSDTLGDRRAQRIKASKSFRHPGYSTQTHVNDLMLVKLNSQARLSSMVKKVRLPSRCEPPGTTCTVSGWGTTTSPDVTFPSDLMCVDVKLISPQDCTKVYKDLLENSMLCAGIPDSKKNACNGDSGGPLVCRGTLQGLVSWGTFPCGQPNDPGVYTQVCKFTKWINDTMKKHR
KLK7 act conf: proKLK7 activation, confirmation | shares compounds with KLK7 zymogen act | AID 686949 | activation, % at 7 µM | purified proKLK7, EDANS-DABCYL substrate fluorescence; scaled: vehicle 0, mature enzyme 100 | hit rate 68% among 3,200;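 active = activation, as change over the incubation, above the mean of all tested compounds plus 3 SD, cut at about 13% in these data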
EDANS-DABCYL int: fluorescence interference counter-screen for KLK7 activators; shares compounds with KLK7 zymogen act; EDANS-DABCYL substrate fluorescence interference, no enzyme, 4 h; solvent 0%, active enzyme control 100%; activation, % at 7 µM; hit rate 80% among 3,200; AID 686952;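 active = activation above the all-compound mean plus 3 SD, ignoring values outside control-based bounds, cut at about 4.8% in these data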;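 note: value is the 4 h activation minus the activation read at time zero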
Large screens that a line does not name were inactive (follow-up assays come after a bar, where shown).

CS(=O)(=O)c1ccc(Cl)c(NC(=O)CCCc2nc3ccccc3c(=O)[nH]2)c1	none
O=C(Cn1nc(C(F)(F)F)c2c1CCC2)NCc1ccc(Cl)cc1	none
COc1ccc2c(C(=O)NCCCCO)c(-c3ccc(S(C)(=O)=O)cc3)sc2c1	KLK7 zymogen act 49 | KLK7 act conf 65 | EDANS-DABCYL int 82
Cn1ccc2c(-c3cccnc3)cc3c(c21)C1CCC3O1 (stereo not given)	none
CCOC(=O)C1(CCOc2ccccc2)CCN(Cc2cc(OC)c(O)c(OC)c2)CC1	none
CCNC(=S)NNC(=O)c1cccnc1	none
COC(=O)[C@]12CCCCC=C1N(Cc1cccc3ccccc13)C(=O)[C@H](CC(=O)NCCc1ccccc1OC)C2	none
NC(=O)N/N=C/c1cc(Br)ccc1OC(=O)c1ccccc1	KLK7 zymogen act 16.5 | KLK7 act conf 14.0 | EDANS-DABCYL int 12.8
COC(=O)C1=CN(CC2CCCO2)C=C(C(=O)OC)C1c1cccc(O)c1 (stereo not given)	KLK7 zymogen act 63 | KLK7 act conf 65 | EDANS-DABCYL int 61
CC1CCN(c2c(NCc3ccc(C(=O)NCc4ccco4)cc3)c(=O)c2=O)CC1	none
O=C(Cc1ccccc1)Nc1c(C(=O)N2CCOCC2)cnn1-c1ccccc1	none
O=C(CSc1nnc(SCc2cccc3ccccc23)s1)Nc1ccc(C(=O)O)cc1	none
COC(=O)COc1ccc(-c2ccccc2)cc1C=O	KLK7 zymogen act 13.6 | KLK7 act conf inactive | EDANS-DABCYL int inactive
Cc1ccc(-c2noc(C3CCCN(C(=O)C4CCCCC4)C3)n2)o1 (stereo not given)	none
COC(=O)CCCC(=O)N1CCC(n2nccc2NC(=O)CCOc2ccccc2)CC1	none
NC(=O)c1ccccc1N=Cc1ccccn1	none
COc1ccc(C2NC(=O)c3ccccc3O2)c(OC)c1OC (stereo not given)	none
Cc1cc(C)c2c(n1)nn1c(NCCOCCO)cc(C)nc21	KLK7 zymogen act 61.2 | KLK7 act conf 77.9 | EDANS-DABCYL int 80.5
Cc1coc2cc3oc(=O)c(CC(=O)N(C)CC(=O)O)c(C)c3cc12	KLK7 zymogen act 13.5 | KLK7 act conf 13.7 | EDANS-DABCYL int 17.4
Cc1cccn2c(=O)c3cc(C(=O)NCC4CCCO4)c(=N)n(CCN4CCOCC4)c3nc12 (stereo not given)	KLK7 zymogen act 14 | KLK7 act conf inactive | EDANS-DABCYL int 9.4
O=C1CCC(=O)N1c1nc2n(n1)C(c1ccccc1)C=C(c1ccc(Br)cc1)N2 (stereo not given)	KLK7 zymogen act 30.2 | KLK7 act conf 64.1 | EDANS-DABCYL int 47.5
C[C@H](O)[C@@H]1C(=O)N2CCc3c([nH]c4c(-c5ccccc5)cccc34)[C@@H]2C[C@@H]1N(C)C(=O)c1cc(Cl)cc(Cl)c1	none
CN(C)Cc1c(O)ccc2cc(-c3nc4ccccc4n3C)c(=O)oc12	KLK7 zymogen act 78 | KLK7 act conf 67 | EDANS-DABCYL int 77
CCOC(=O)C1CCN(C(=O)c2cc3c(=O)n4ccccc4nc3s2)CC1	KLK7 zymogen act 42 | KLK7 act conf 68 | EDANS-DABCYL int 71
O=C1NC(c2ccc(O)cc2)Nc2ccccc21 (stereo not given)	KLK7 zymogen act 29 | KLK7 act conf 25 | EDANS-DABCYL int 27
COc1ccc(-c2cc(=Nc3c(C)n(C)n(-c4ccccc4)c3=O)c3ccccc3o2)cc1	KLK7 zymogen act 40 | KLK7 act conf 43 | EDANS-DABCYL int 53
Cc1ccccc1C(=O)Nc1nnc(SCC(=O)NC2CC2)s1	none
COc1ccccc1CC(NC(C)=O)C(=O)NC1CCN(C(=O)NCc2ccccc2)CC1 (stereo not given)	none
C[C@]12CC[C@H](O)CC1=CCC1C2CC[C@@]2(C)C1CCC21OCCO1 (stereo not given in full)	none
CCCNC(=S)Nc1ccc2nc(-c3ccccn3)c(-c3ccccn3)nc2c1	KLK7 zymogen act 16.1 | KLK7 act conf 44.2 | EDANS-DABCYL int 54.3
CN(C)c1ccc(-c2nc3ncc(Cl)cc3[nH]2)cc1	KLK7 zymogen act 17.1 | KLK7 act conf inactive | EDANS-DABCYL int 11.9
COc1ccc2oc(-c3ccccc3)c(C(N)=O)c2c1	KLK7 zymogen act 13 | KLK7 act conf inactive | EDANS-DABCYL int 18
CCN(CC)C(=O)COc1ccc2oc(-c3ccco3)cc(=O)c2c1	KLK7 zymogen act 27.7 | KLK7 act conf 52.5 | EDANS-DABCYL int 54.6
Nc1cccc2c1C(=O)N(Cc1cccc(Cl)c1)C2=O	KLK7 zymogen act 27 | KLK7 act conf inactive | EDANS-DABCYL int inactive

From PubChem BioAssay
